Screening data (PubChem BioAssay)
This is one part of a sample in which hits are shown more often than they occur.
NS1 function inh: inhibitors of influenza NS1 protein function; Potency, µM (highest dose often 46.1 µM), without a hit: top-dose activity, positive = more growth; 0.4% of 270,000 active; also: potency is read from the fitted curve at half-maximal effect; actives are rising curves; nearly all actives have a fitted effect of over 50% in size
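OD600 was taken as the measure of yeast growth restored by compound in an NS1-expressing S. cerevisiae strain. Cells had been washed out of glucose medium and diluted 1:100 into galactose -URA medium, pH 6.0.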
Cycloheximide cs: counter-screen hit for Shiga toxin inhibitors, cycloheximide | cell reporter, cycloheximide protein synthesis inhibition counterscreen | max response, % | 12% of 300,000 active; in the data active = max response mostly above about 13%, no sharp cut-off; inactive = mostly below about 14%; also: read at 38.3 µM for the half of the compounds with a filed dose; 0% is about no effect
TbPYK inhibitor: T. brucei pyruvate kinase inhibition. Q57TT1. TbPYK enzyme, Kinase-Glo Plus ATP luminescence, 45 min. Potency, µM (doses to about 76.8 µM), inactives show top-dose activity, negative = inhibition, usual class: inhibitors. 0.12% of 410,000 active; active = well fitted curve in the direction sought with a large enough effect; inconclusive = small, poorly fitted or top-dose-only effect, or another doubt; inactive = no such curve, though single readings can be large; an effect the other way counts as inactive or inconclusive; also: potency is read from the fitted curve at half-maximal effect; % is scaled to controls: 0 for no effect and ±100 for the full control effect; nearly all actives have a fitted effect of over 50% in size
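Luminescent Kinase-Glo Plus end-point after 45 min room-temperature reaction of T. brucei pyruvate kinase started with 130 uM ADP (final). Buffer TEA 50 mM pH 7.2 with KCl, MgCl2, BSA, Tween-20; titration-based qHTS with fitted concentration-effect curves.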
SARS PLP yeast: SARS-CoV PLP inhibition in yeast | S. cerevisiae expressing SARS-CoV PLpro, growth rescue | Potency, µM (doses to about 32.9 µM), for the others: at the top dose activity, positive = growth rescue, actives largely listed as activators | 0.19% of 330,000 active; also: potency is read from the fitted curve at half-maximal effect; 0% is about no effect; nearly all actives have a fitted effect of over 55% in size
LmPK inh: inhibitors of Leishmania mexicana pyruvate kinase; Potency, µM (series often up to 57.5 µM), without a hit: at the highest dose activity change, negative = inhibition, usual class: inhibitors; 0.37% of 290,000 active; Q27686; purified LmPK, Kinase-Glo ATP luminescence, 1 h; active = well fitted curve in the direction sought with a large enough effect; inconclusive = small, poorly fitted or top-dose-only effect, or another doubt; inactive = no such curve, though single readings can be large; an effect the other way counts as inactive or inconclusive; also: potency is read from the fitted curve at half-maximal effect; % is scaled to controls: 0 for no effect and ±100 for the full control effect
Target sequence (Q27686 whole entry, looked up): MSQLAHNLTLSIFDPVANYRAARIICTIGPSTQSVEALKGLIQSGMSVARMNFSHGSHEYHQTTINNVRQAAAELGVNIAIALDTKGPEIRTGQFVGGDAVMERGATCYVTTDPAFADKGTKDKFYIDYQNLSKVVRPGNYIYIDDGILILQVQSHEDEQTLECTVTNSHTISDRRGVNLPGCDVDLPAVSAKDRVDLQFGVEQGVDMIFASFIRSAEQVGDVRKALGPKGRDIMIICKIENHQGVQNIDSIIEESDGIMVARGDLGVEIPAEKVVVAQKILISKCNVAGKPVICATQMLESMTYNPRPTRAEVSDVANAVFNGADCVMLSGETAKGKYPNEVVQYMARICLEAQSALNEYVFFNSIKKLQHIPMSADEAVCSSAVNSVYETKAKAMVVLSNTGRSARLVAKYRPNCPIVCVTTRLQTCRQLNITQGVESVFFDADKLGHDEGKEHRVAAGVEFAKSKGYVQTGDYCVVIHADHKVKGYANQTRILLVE
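Kinase-Glo luminescence read after 1 h RT reaction of 0.1 nM LmPK with 0.5 mM PEP and 0.1 mM ADP. Activity scaled between uninhibited and enzyme-free controls.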
Shiga toxin inh: blocks Shiga toxin action in Vero cells | inhibition, % at 38.7 µM | Vero cells, Shiga toxin protein synthesis inhibition reporter | AID 2315 | 9.2% of 290,000 active; in the data active = inhibition mostly above about 28%, no sharp cut-off; inactive = mostly below about 43%; also: 0% is about no effect
* marks the source's active call; other numbers are inactive results; ? = inconclusive; . = no result given. Unless noted, calls follow the shape of the full dose curve.

SMILES | NS1 function inh | Cycloheximide cs | TbPYK inhibitor | SARS PLP yeast | LmPK inh | Shiga toxin inh
CCOC(=O)CSc1cccc2cccnc12 | -33% | 17 | -11% | 9% | 1% | 53*
Cc1ccc(OCc2cc(C(=O)NCCc3cccnc3)no2)cc1C | -29% | 36* | -4% | -3% | 1% | 51*
CN(C(=O)CSc1nnc(C(F)(F)F)n1C)c1c(N)n(Cc2ccccc2)c(=O)[nH]c1=O | . | . | -5% | . | . | .
O=[N+]([O-])c1ccc(COc2ccccc2/C=N/O)cc1 | 14% | 45* | -3% | 8% | -3% | 90*
CN(Cc1cccs1)C(=O)CSc1nc2ccccc2[nH]1 | . | 47* | 3% | 0% | 2% | 123*
N/C(=N\NC(=O)c1ccccc1)c1cc2ccccc2oc1=O | . | 7 | -4% | -6% | -2% | -6
O=C(Nc1ccc(-c2nnc(-c3ccccc3)o2)cc1)C(F)(F)F | -17% | 49* | -6% | -5% | -11% | 73
Cc1cccn2c(=O)c3cc(C(=O)NCCN4CCOCC4)n(Cc4ccccc4)c3nc12 | -3% | 1 | . | 2% | -11% | -13
Cc1cc(=O)oc2cc(OCC(=O)N3CC(=O)Nc4ccccc43)c(Cl)cc12 | . | . | -22% | 5% | . | .
CCc1ccc(NC(=O)c2cnccn2)cc1 | -13% | 38* | -10% | -8% | -3% | 55*
COc1ccc(NC(=O)CS(=O)(=O)c2ccc(Br)cc2)cc1 | -5% | 5 | -9% | -1% | 0% | -4
COc1ccccc1-c1cc2nc(C)c(CCC(=O)NCc3ccco3)c(C)n2n1 | -2% | 14 | -7% | -8% | 5% | 3
CC1(C)CC(=O)C(C=Nc2ccc(N)cc2)=C(O)C1 | . | 40* | 0% | 0% | -7% | 81*
CC1(C)CC(=O)C(C(N)=NC(=O)c2ccccc2)=C(O)C1 | . | 39* | -7% | 0% | 0% | 70*
COC(=O)CN1C(=O)[C@@H]2[C@H](C1=O)[C@@H]1CC(C(=O)OC)=C[C@@H](C(=O)OC)C3C1=C(C(=O)[C@@]3(C)NC(=O)c1ccccc1)[C@@H]2C (some centres not stated) | . | -2 | . | . | . | -8
Cc1ccccc1COc1ccc(-c2nn[nH]n2)cc1 | -51% | 27* | -15% | -1% | -3% | 32*
Cc1ccc2c(c1)C(=O)C(=O)N2CCCOc1ccccc1 | -8% | 14* | -31% | -3% | -1% | 26
COc1ccc(NC(=O)c2cc(C3CC3)nc3c2cnn3C(C)C)cc1OC | . | . | 1% | -3% | . | .
C=CC[n+]1c(C)csc1Nc1cccc(Br)c1 | . | 17 | -1% | -7% | -1% | 31
Cc1ccc(NC(=S)NCc2ccc(F)cc2)cc1 | . | . | 2% | . | . | .
Cn1ccc(NC(=O)Nc2ccc(Cl)cc2Cl)n1 | -9% | 51* | 7% | -29% | -3% | 22*
O=C(/C=C/c1ccccc1[N+](=O)[O-])NC1CCCC1 | -2% | 19* | 4% | 0% | 0% | 70*
CN1CCN(c2ccc(-c3ccc4ccccc4n3)cc2)CC1 | 2% | 1 | -15% | 0% | -17% | -13
COCCNc1nc(Oc2ccc(C(N)=O)cc2)c2sccc2n1 | . | . | -1% | . | . | .
CC(=O)Nc1ccc(OCc2cnc(Cl)s2)cc1 | 1% | 25* | 6% | 0% | -2% | 35
SMILES | NS1 function inh | Cycloheximide cs | TbPYK inhibitor | SARS PLP yeast | LmPK inh | Shiga toxin inh
CC(=O)c1ccc(NC(=S)Nc2cccc3ccccc23)cc1 | ? | 73* | -13% | 2% | 0% | 106*
O=C(CCc1ccccc1)Nc1ccc(N2CCCCC2)cc1 | 8% | 33* | -15% | -10% | -3% | 93*
O=C(c1ccc(F)cc1)N1CCN(CCc2ccncc2)CC1 | . | . | -2% | . | . | .
CSc1ccccc1OCc1cc(C(=O)NCCN2CCCc3ccccc32)no1 | 27% | 33* | -2% | -5% | -1% | 16
O=S(=O)(Nc1cccnc1)c1cccc2ccccc12 | . | 5 | . | . | . | -8
O=C(Cc1ccc(NC(=O)C2CCN(C(=O)C3CCCC3)CC2)cc1)Nc1ccc(C(=O)N2CCOCC2)cc1 | . | . | 1% | . | . | .
Cc1occc1C(=O)N(C)Cc1nc(-c2ccc(Cl)cc2)no1 | 0% | 9 | 1% | -1% | 0% | 24
O=c1c(CCc2ccccc2)nc2cnc(Oc3cccc(Cl)c3)nc2n1C[C@H]1CCCO1 | . | . | -7% | . | . | .
O=C(NCCNC(=O)c1ccccc1)c1ccccc1 | -1% | -2 | 3% | 2% | 0% | -5
C/C(=N/NS(=O)(=O)c1cccc([N+](=O)[O-])c1)c1ccncc1 | -4% | -2 | -12% | -4% | -2% | 14
COc1cccc(NC2=C(C#N)C(=O)NC(c3cccc(OC)c3O)S2)c1 (configuration not stated) | 1% | 19* | -9% | 0% | 2% | 61
O=C1CCN(CCc2ccccc2)CCN1[C@H](CSc1ccc(Br)cc1)c1ccccc1 | 1% | -2 | 1% | 3% | 2% | -3
Cc1ccc(C(=O)N2CCC(Cc3ccccc3)CC2)cc1S(=O)(=O)N1CCOCC1 | . | . | 3% | 0% | . | .
O=C(Cc1ccc(-n2cccc2)cc1)N1CCc2ccccc21 | 5% | 20* | 3% | 1% | 1% | 47
CCOC(=O)c1sc(NC(=O)CSc2ncccn2)nc1C | 2% | 21 | 9% | 7% | -11% | 41*
O=C(NCCc1ccc(F)cc1)c1cc2ccccc2oc1=O | 14% | 8 | 1% | -2% | -10% | -14
Cc1ccc(S(=O)(=O)Oc2ccccc2/C=N/Nc2ccc(C(=O)O)cc2)cc1 | -1% | 26* | 6% | 1% | -2% | 30
CC(NC(N)=O)C(=O)OCC(=O)c1ccc(-c2ccccc2)cc1 (configuration not stated) | . | 36* | -5% | -1% | -4% | 43*
CC(C)C[C@@H](NC(=O)[C@@H](Cc1ccccc1)NC(=O)c1cnccn1)B(O)O | . | . | -3% | . | . | .
CCN(CCCNC(=O)c1ccc(Sc2ccc(F)cc2)c(NC(C)=O)c1)c1ccccc1 | . | . | 0% | . | . | .
O=C1C2[C@@H](c3ccccc3)N[C@@H](c3ccccc3)C1[C@H](c1ccccc1)N[C@H]2c1ccccc1 | 0% | . | . | . | . | .
C/C(=N/OC(=O)C1CC1)c1cc(-c2ccc(Cl)cc2)no1 | -2% | 18* | -1% | 0% | 5% | 29
O=c1oc2ccccc2cc1-c1ccc(O)cc1 | . | 118* | -6% | -40% | -8% | 69*
CC1(C(=O)NS(=O)(=O)c2ccc(Br)cc2)CCN1C(=O)C1CCCCC1 (configuration not stated) | . | . | 0% | . | . | .
CCOCCCNC(=O)c1ccccc1OC1CCN(S(C)(=O)=O)CC1 | 4% | 12* | -11% | 14% | -2% | 13
O=C(Nc1cnc2ccccn2c1=O)c1ccc(Cl)cc1Cl | . | 44* | -1% | -2% | ? | 96*
O=C(CC(Nc1ccccc1Cl)C(=O)O)c1ccccc1 (configuration not stated) | 5% | 68* | -15% | -1% | 6% | 91*
NC(N)=Nc1nc2ccc([N+](=O)[O-])cc2[nH]1 | -3% | 9.4* | -7% | 0% | -2% | 24
